Test results from the supplement of paper PMC12819154, “High-throughput peptide-centric local stability assay extends protein–ligand identification to membrane proteins, tissues and bacteria” (Nature Structural & Molecular Biology, 2025).

compound: Nc1ncnc2c1ncn2[C@@H]1O[C@H](COP(=O)(O)OP(=O)(O)OP(=O)(O)O)[C@@H](O)[C@H]1O [adenosine 5'-triphosphate]; experiment: log2 fold change of tryptic peptide abundance, ligand vs vehicle (limited proteolysis) (log2 ratio); higher = more trypsin-susceptible (destabilized); details: ligand concentration: 5 mM; sample: E. coli desalted lysate; replicate design: treated before aliquoting
Procedure: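 HT-PELSA: desalted E. coli K-12 BW25113 lysate (with 12 mM MgCl2) incubated with 5 mM ATP (pH 7) or water for 30 min at 25 C, then a 4 min trypsin pulse at 22 C. Peptides were quantified by DIA-MS (4 replicates). Value is the peptide log2 fold change (treated/control); negative = stabilized. Scale: negative = ligand-stabilized region.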

| Target | log2 fold change |
| --- | --- |
| UniProt P77215 (peptide sequence: AWFTGGATAEK, peptide start residue: 11) | -0.425 |
| UniProt P39180 (peptide sequence: NLNGQNGTISLR, peptide start residue: 603) | 0.735 |
| UniProt P76340 (peptide sequence: ILLIEDNQR, peptide start residue: 3) | -0.349 |
| UniProt P76536 (peptide sequence: ALSGGVGAEELK, peptide start residue: 66) | 0.555 |
| UniProt P75957 (peptide sequence: KKPAEINSR, peptide start residue: 117) | -1.5 |
| UniProt P75767 (peptide sequence: VLSSLSSLGSR, peptide start residue: 24) | -1.19 |

compound: Cc1nc(Nc2ncc(C(=O)Nc3c(C)cccc3Cl)s2)cc(N2CCN(CCO)CC2)n1 [dasatinib]; experiment: as above; details: ligand concentration: 5 uM; sample: K562 cleared lysate

| Target | log2 fold change |
| --- | --- |
| LIMK2 (peptide sequence: GFFGQAIK, peptide start residue: 340) (UniProt P53671) | -1.19 |
| MAPK11 (peptide sequence: ILDFGLAR, peptide start residue: 167) (UniProt Q15759) | -0.259 |
| ADK (peptide sequence: TGCTFPEKPDFH, peptide start residue: 351) (UniProt P55263) | -0.858 |
